# Source: PubChem BioAssay
# Active and inactive are the calls of the source.
# Tests used:
# Albumin (Bos taurus) = Albumin (Bos taurus) (UniProt P02769); assay: compounds binding labelled BSA control protein – biochemical, small-molecule microarray, Alexa647 label, 635/667 nm fluorescence, artefact control for SMM control protein annotation, profiling panel (AID 1118); conditions: BSA-A647 binding, fluorescence 635 nm, higher = more signal;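 also: score merges 667 nm emission intensity and signal-to-noise per printed compound spot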
# [1] = probe aXIP binding to arrayed compounds – biochemical, NeuroSMM set, 635/667 nm fluorescence, primary screen (AID 1119); conditions: small-molecule microarray, higher = more signal, called active from +8 up or from −8 down;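 also: probe is the protein aXip251-270 applied at 1 µg/mL to compound-printed slides; binding of probe to printed compounds measured as 667 nm fluorescence plus signal to noise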
# [2] = probe aNOTCH3 binding on compound microarray – biochemical, small-molecule microarray, 635/667 nm fluorescence, primary screen (AID 1120); conditions: higher = more signal;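 also: probe is a biotin-tagged antibody raised against NOTCH3 rather than NOTCH3 protein; score merges spot fluorescence near 667 nm with spot signal to noise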
# [3] = probe aNOTCH2 binding on compound microarray – biochemical, small-molecule microarray, 635/667 nm fluorescence, primary screen (AID 1121); conditions: higher = more signal;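 also: score merges feature fluorescence read at 667 nm with its signal to noise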
# [4] = target: Carbonic anhydrase 2 (Homo sapiens) (UniProt P00918); assay: compounds binding carbonic anhydrase 2 – biochemical, small-molecule microarray, Alexa647-labelled CAII, profiling panel (AID 1122); conditions: CAII-A647 binding fluorescence, higher = more signal
# [5] = COS7 lysate on small-molecule microarray, probe aHis, 635 nm (AID 1123); conditions: COS7 cell lysate, fluorescence, higher = more signal;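 also: z-score combines 667nm fluorescence intensity with signal-to-noise per printed compound spot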
# [6] = probe aLAP1 signal on lysate-treated microarray – cell lysate, small-molecule microarray, COS7 lysate, primary screen (AID 1124); conditions: probe aLAP1, fluorescence, higher = more signal;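 also: lysate comes from COS7 cells expressing LAP1 and is applied at 0.3 µg/mL; score merges spot fluorescence near 667 nm with signal-to-noise over triplicate slides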
# Sam68 (KHDRBS1) = assay: compounds binding KHDRBS1 protein – biochemical, small-molecule microarray, 635 nm fluorescence, primary screen (AID 1125); conditions: higher = more signal;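 also: score merges 667 nm channel intensity with signal to noise over triplicate slides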
# [7] = tested on: Chordin-like protein 2 (CHRDL2); assay: compounds binding chordin-like 2 – biochemical, small-molecule microarray, 635 nm fluorescence, primary screen (AID 1126); conditions: fluorescence 635 nm, higher = more signal;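 also: printed compound slides probed with Chrdl2 protein at 4 µg/mL for 1 h at 4 C; score merges 667 nm emission intensity with signal to noise over three replicate slides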
# [8] = target: Concanavalin-A (Canavalia ensiformis) (UniProt P02866); assay: compounds binding concanavalin A lectin – biochemical, small-molecule microarray, Alexa647 label, 635 nm, artefact control for SMM control protein annotation, primary screen (AID 1127); conditions: ConA-A647 binding fluorescence, higher = more signal;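 also: z combines 667 nm emission intensity with signal-to-noise across three replicate slides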
# [9] = compounds binding Alexa647 anti-His antibody – biochemical, small-molecule microarray, 635 nm fluorescence, artefact control for SMM control protein annotation, primary screen (AID 1128); conditions: higher = more signal;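 also: score merges feature fluorescence with signal-to-noise for each printed compound spot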
# [10] = tested on: Human papillomavirus type 1a E7 protein (residues 1-88); assay: HPV1a E7 small-molecule binders, primary screen, biochemical, small-molecule microarray, residues 1-88, 635 nm (AID 1129); conditions: small-molecule microarray binding, fluorescence 635 nm; higher = more signal
# [11] = target: Focal adhesion kinase 1 (Homo sapiens) (UniProt Q05397); assay: PTK2 protein binding on printed compound slides – biochemical, small-molecule microarray, 635/667 nm fluorescence, BSA, DTT, primary screen (AID 1130); conditions: 635 nm fluorescence, higher = more signal;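 also: composite of spot emission at 667 nm and signal to noise over triplicate slides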
# [12] = tested on: Fibrinogen (Alexa647-labelled); assay: Alexa647-fibrinogen binding to printed small molecules – biochemical, small-molecule microarray, 635/667 nm fluorescence, artefact control for SMM control-protein annotation, profiling panel (AID 1131); conditions: fibrinogen-A647 binding fluorescence, higher = more signal;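 also: z-score merges 667 nm fluorescence with per-spot signal-to-noise over triplicate slides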
# [13] = target: Follistatin (Homo sapiens) (UniProt P19883); assay: FST protein binding to printed compounds – biochemical, small-molecule microarray, 635/667 nm fluorescence, primary screen (AID 1132); conditions: 635 nm fluorescence, higher = more signal
# [14] = target: Fibroblast growth factor 2 (Homo sapiens) (UniProt P09038); assay: basic fibroblast growth factor binding to printed compounds – biochemical, small-molecule microarray, 635/667 nm fluorescence, primary screen (AID 1133); conditions: FGF2, fluorescence 635/667, higher = more signal
# [15] = JC-1 mitochondrial potential readout, lung cancer cells – cell-based, A549, JC-1 fluorescence, basal, 24 h, 100 nL, profiling panel (AID 1138); conditions: higher = more signal;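 also: A549 lung adenocarcinoma cells under basal conditions with no added stimulus; test concentration not given here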
# Lefty1 = Lefty1 protein binding to printed compounds – biochemical, small-molecule microarray, 635/667 nm fluorescence, primary screen (AID 1139); conditions: fluorescence 635/667, higher = more signal
# [16] = tested on: wheat germ agglutinin (Triticum aestivum), Alexa647-labelled; assay: Alexa647-WGA lectin binding to printed small molecules – biochemical, small-molecule microarray, 635/667 nm fluorescence, artefact control for SMM control-protein annotation, profiling panel (AID 1140); conditions: WGA-A647 binding, 635 nm fluorescence, higher = more signal;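 also: score merges 667 nm feature emission with signal to noise over triplicate slides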
# [17] = target: Luciferin 4-monooxygenase (Photinus pyralis) (UniProt P08659); assay: inhibition of purified Photinus pyralis luciferase – biochemical, luminescence, purified enzyme, 2006 set, primary screen (AID 1141); conditions: purified firefly luciferase, SteadyGlo luminescence, 30 min; higher = more signal, called active from +8 up or from −8 down;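 also: cell-free assay with purified firefly luciferase at 100 ng per well in PBS; test concentration not given here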
# Luciferin 4-monooxygenase (Photinus pyralis), sequence (P08659 whole entry, looked up): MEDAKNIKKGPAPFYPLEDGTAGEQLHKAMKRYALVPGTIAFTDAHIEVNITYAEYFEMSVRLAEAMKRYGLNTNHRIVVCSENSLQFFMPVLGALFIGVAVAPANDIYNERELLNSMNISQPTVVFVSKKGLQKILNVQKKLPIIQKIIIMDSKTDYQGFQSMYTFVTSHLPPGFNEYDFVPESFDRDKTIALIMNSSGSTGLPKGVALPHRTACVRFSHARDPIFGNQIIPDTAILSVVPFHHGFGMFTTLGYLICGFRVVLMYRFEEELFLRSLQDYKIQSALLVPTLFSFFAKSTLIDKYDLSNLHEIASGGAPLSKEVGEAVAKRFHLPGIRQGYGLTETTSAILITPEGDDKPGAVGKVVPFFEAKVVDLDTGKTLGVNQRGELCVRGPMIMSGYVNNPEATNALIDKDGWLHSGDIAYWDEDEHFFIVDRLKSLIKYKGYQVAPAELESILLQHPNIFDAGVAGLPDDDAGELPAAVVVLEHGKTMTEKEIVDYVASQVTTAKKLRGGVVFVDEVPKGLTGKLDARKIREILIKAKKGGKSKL
# Follistatin (Homo sapiens), sequence (P19883 whole entry, looked up): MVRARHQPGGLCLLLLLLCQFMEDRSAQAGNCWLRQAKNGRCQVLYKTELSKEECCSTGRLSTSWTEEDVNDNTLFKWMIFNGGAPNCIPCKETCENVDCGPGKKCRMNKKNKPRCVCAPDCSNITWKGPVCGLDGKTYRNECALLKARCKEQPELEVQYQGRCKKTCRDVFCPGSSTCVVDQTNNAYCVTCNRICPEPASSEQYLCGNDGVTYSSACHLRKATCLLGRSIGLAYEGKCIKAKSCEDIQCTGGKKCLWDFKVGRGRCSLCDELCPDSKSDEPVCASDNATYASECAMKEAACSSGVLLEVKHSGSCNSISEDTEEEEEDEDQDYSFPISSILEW
# Concanavalin-A (Canavalia ensiformis), sequence (P02866 whole entry, looked up): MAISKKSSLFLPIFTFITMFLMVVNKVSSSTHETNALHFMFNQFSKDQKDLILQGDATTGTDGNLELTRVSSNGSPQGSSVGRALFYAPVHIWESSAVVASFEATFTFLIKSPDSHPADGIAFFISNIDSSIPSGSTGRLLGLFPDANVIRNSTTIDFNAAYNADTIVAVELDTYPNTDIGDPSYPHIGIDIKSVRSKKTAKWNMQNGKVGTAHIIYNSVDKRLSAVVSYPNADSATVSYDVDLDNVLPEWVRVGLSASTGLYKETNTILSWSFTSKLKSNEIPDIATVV
# Albumin (Bos taurus), sequence (P02769 whole entry, looked up): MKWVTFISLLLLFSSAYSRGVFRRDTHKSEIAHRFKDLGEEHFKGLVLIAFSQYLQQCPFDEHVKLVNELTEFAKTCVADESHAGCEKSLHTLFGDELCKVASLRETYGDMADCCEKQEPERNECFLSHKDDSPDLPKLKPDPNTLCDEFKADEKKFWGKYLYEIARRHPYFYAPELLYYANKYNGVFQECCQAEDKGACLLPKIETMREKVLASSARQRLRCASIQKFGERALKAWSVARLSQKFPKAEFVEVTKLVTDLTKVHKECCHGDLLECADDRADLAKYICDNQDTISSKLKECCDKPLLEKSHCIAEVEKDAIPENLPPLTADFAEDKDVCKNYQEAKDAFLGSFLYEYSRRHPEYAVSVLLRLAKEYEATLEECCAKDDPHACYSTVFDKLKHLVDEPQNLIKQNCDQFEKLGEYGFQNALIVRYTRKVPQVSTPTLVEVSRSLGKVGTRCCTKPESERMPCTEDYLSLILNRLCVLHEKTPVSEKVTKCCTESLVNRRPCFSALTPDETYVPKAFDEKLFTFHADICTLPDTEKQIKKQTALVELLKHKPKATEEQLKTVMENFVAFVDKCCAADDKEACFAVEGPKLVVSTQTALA
# Focal adhesion kinase 1 (Homo sapiens), sequence (Q05397 whole entry, looked up): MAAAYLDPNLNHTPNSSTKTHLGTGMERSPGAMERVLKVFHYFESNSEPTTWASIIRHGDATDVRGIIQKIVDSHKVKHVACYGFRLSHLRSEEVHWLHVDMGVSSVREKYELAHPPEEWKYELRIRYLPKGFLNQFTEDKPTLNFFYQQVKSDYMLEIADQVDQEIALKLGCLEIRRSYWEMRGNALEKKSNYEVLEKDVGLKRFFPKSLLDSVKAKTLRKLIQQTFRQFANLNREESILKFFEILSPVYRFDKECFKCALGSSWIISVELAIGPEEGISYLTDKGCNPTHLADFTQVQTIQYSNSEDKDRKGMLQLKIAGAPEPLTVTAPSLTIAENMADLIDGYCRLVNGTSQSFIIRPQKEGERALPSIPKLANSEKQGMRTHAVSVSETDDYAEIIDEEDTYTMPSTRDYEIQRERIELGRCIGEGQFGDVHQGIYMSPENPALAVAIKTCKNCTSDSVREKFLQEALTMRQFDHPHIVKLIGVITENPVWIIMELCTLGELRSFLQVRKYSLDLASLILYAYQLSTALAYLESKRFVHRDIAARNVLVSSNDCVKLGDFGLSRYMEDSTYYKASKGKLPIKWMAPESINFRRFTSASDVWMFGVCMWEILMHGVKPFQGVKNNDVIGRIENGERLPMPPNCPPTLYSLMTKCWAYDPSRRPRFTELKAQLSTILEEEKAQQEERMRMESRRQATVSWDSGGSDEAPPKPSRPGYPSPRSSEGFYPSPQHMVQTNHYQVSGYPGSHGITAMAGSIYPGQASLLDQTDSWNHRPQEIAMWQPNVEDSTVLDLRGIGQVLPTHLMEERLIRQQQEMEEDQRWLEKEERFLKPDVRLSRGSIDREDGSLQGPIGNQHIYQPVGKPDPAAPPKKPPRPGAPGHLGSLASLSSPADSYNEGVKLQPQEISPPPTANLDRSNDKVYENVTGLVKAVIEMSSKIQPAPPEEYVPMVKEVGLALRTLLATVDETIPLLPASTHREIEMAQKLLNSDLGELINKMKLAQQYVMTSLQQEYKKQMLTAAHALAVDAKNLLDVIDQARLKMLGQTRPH
# Fibroblast growth factor 2 (Homo sapiens), sequence (P09038 whole entry, looked up): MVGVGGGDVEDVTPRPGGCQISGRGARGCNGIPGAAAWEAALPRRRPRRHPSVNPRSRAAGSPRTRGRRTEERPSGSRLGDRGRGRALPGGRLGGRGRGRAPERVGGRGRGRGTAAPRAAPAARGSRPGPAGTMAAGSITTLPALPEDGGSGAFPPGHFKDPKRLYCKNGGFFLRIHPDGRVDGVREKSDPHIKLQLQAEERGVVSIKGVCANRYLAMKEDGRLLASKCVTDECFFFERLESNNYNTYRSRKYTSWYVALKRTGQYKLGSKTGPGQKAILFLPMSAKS
smiles,measurement,setting,value
COC(=O)[C@@]1(Cc2ccc(OC)cc2)[C@H]2c3cc(C(=O)N(C)C)n(Cc4ccccn4)c3C[C@H]2CN1C(=O)c1ccccc1,composite z-score,Albumin (Bos taurus),0.972
same,composite Z-score,[1],0.655 (inactive)
same,composite z-score,[2],0.0674
same,composite z-score,[3],0.293
same,composite z-score,[4],0.89
same,composite z-score,[5],3.14
same,composite z-score,[6],1.03
same,composite z-score,Sam68 (KHDRBS1),-0.0453
same,composite z-score,[7],-0.855
same,composite z-score,[8],-0.0204
same,composite z-score,[9],1.57
same,composite z-score,[10],0.451
same,composite z-score,[11],1.44
same,composite z-score,[12],0.547
same,composite z-score,[13],-0.363
same,composite z-score,[14],-0.567
same,z-score,[15],0.332
same,composite z-score,Lefty1,-0.805
same,composite z-score,[16],1.35
same,z-score,[17],1.6 (inactive)
C=CCNC(=O)[C@H]1[C@@H]2C(=O)O[C@@H](c3ccccc3)[C@@H](c3ccccc3)N2[C@@H](c2ccccc2OCCO)[C@]12C(=O)Nc1ccc(C#CCC(C(=O)OC)C(=O)OC)cc12,composite z-score,Albumin (Bos taurus),-0.195
same,composite Z-score,[1],1.15 (inactive)
same,composite z-score,[2],0.308
same,composite z-score,[3],0.0029
same,composite z-score,[4],0.251
same,composite z-score,[5],2.23
same,composite z-score,[6],0.634
same,composite z-score,Sam68 (KHDRBS1),1.29
same,composite z-score,[7],1.37
same,composite z-score,[8],0.944
same,composite z-score,[9],1.46
same,composite z-score,[10],1.26
same,composite z-score,[11],0.412
same,composite z-score,[12],0.931
same,composite z-score,[13],1.35
same,composite z-score,[14],1.27
same,z-score,[15],0.627
same,composite z-score,Lefty1,1.25
same,composite z-score,[16],1.28
same,z-score,[17],0.62 (inactive)
COCCOC(=O)N1C(=O)[C@@]2(c3cc(C#CCC(C(=O)OC)C(=O)OC)ccc31)[C@H](C(=O)Nc1nc3ccccc3s1)[C@H]1C(=O)O[C@H](c3ccccc3)[C@H](c3ccccc3)N1[C@@H]2c1ccccc1OCCO,composite z-score,Albumin (Bos taurus),0.893
same,composite Z-score,[1],0.259 (inactive)
same,composite z-score,[2],-0.0343
same,composite z-score,[3],-0.0956
same,composite z-score,[4],0.559
same,composite z-score,[5],1.9
same,composite z-score,[6],0.581
same,composite z-score,Sam68 (KHDRBS1),1.29
same,composite z-score,[7],-0.0859
same,composite z-score,[8],1.19
same,composite z-score,[9],1.41
same,composite z-score,[10],1.22
same,composite z-score,[11],0.714
same,composite z-score,[12],0.965
same,composite z-score,[13],0.602
same,composite z-score,[14],0.579
same,z-score,[15],-2.07
same,composite z-score,Lefty1,0.275
same,composite z-score,[16],1.2
same,z-score,[17],-1.56 (inactive)
COC(=O)C(CC#Cc1ccc2c(c1)[C@]1(C(=O)N2)[C@H](C(=O)Nc2nc3ccccc3s2)[C@H]2C(=O)O[C@H](c3ccccc3)[C@H](c3ccccc3)N2[C@@H]1c1ccc(O)cc1)C(=O)OC,composite z-score,Albumin (Bos taurus),0.646
same,composite Z-score,[1],0.298 (inactive)
same,composite z-score,[2],-0.0431
same,composite z-score,[3],-0.0846
same,composite z-score,[4],0.378
same,composite z-score,[5],1.96
same,composite z-score,[6],0.301
same,composite z-score,Sam68 (KHDRBS1),1.3
same,composite z-score,[7],0.673
same,composite z-score,[8],1.04
same,composite z-score,[9],0.274
same,composite z-score,[10],1.24
same,composite z-score,[11],0.936
same,composite z-score,[12],0.947
same,composite z-score,[13],1.2
same,composite z-score,[14],0.973
same,z-score,[15],-2.25
same,composite z-score,Lefty1,0.963
same,composite z-score,[16],1.01
same,z-score,[17],0.416 (inactive)
CCOC(=O)C[C@H]1[C@H](OC(=O)c2cc3ccccc3oc2=O)[C@@H](NC(=O)c2ccccc2)c2cc(OCCCO)ccc2N1C(=O)c1ccc2ccccc2n1,composite z-score,Albumin (Bos taurus),-0.117
same,composite Z-score,[1],0.315 (inactive)
same,composite z-score,[2],0.0496
same,composite z-score,[3],0.655
same,composite z-score,[4],0.515
same,composite z-score,[5],0.922
same,composite z-score,[6],0.0418
same,composite z-score,Sam68 (KHDRBS1),0.845
same,composite z-score,[7],0.651
same,composite z-score,[8],0.821
same,composite z-score,[9],0.255
same,composite z-score,[10],0.625
same,composite z-score,[11],-0.148
same,composite z-score,[12],0.586
same,composite z-score,[13],1.19
same,composite z-score,[14],0.563
same,z-score,[15],-0.339
same,composite z-score,Lefty1,0.87
same,composite z-score,[16],0.345
same,z-score,[17],0.409 (inactive)
COC(=O)[C@@]1(Cc2ccc(F)cc2)[C@H]2c3cc(C(=O)N(C)C)n(Cc4ccc(Cl)c(C(F)(F)F)c4)c3C[C@H]2CN1C(=O)c1ccccc1,composite z-score,Albumin (Bos taurus),1.03
same,composite Z-score,[1],0.623 (inactive)
same,composite z-score,[2],0.405
same,composite z-score,[3],0.266
same,composite z-score,[4],0.77
same,composite z-score,[5],3.26
same,composite z-score,[6],1.05
same,composite z-score,Sam68 (KHDRBS1),1.31
same,composite z-score,[7],-0.899
same,composite z-score,[8],1.15
same,composite z-score,[9],2.56
same,composite z-score,[10],1.22
same,composite z-score,[11],1.14
same,composite z-score,[12],1.01
same,composite z-score,[13],0.909
same,composite z-score,[14],-0.542
same,z-score,[15],1.98
same,composite z-score,Lefty1,-0.764
same,composite z-score,[16],1.4
same,z-score,[17],1.04 (inactive)
C=C(CCCC)/C(=C/C[C@H](OC(=O)c1ccncc1)c1ccccc1OCCO)c1cnc2ccccc2c1,composite z-score,Albumin (Bos taurus),0.0803
same,composite Z-score,[1],-0.153 (inactive)
same,composite z-score,[2],0.0259
same,composite z-score,[3],-0.182
same,composite z-score,[4],0.862
same,composite z-score,[5],1.25
same,composite z-score,[6],0.406
same,composite z-score,Sam68 (KHDRBS1),1.16
same,composite z-score,[7],0.66
same,composite z-score,[8],1.14
same,composite z-score,[9],0.997
same,composite z-score,[10],1.08
same,composite z-score,[11],0.166
same,composite z-score,[12],0.47
same,composite z-score,[13],1.27
same,composite z-score,[14],0.912
same,z-score,[15],0.957
same,composite z-score,Lefty1,1.14
same,composite z-score,[16],1.14
same,z-score,[17],-0.372 (inactive)
COCCOC(=O)N1C(=O)[C@@]2(c3cc(C#CCCO)ccc31)[C@H](C(N)=O)[C@H]1C(=O)O[C@H](c3ccccc3)[C@H](c3ccccc3)N1[C@@H]2c1ccc(O)cc1,composite z-score,Albumin (Bos taurus),0.205
same,composite Z-score,[1],-0.516 (inactive)
same,composite z-score,[2],-0.159
same,composite z-score,[3],-0.118
same,composite z-score,[4],0.463
same,composite z-score,[5],0.387
same,composite z-score,[6],0.505
same,composite z-score,Sam68 (KHDRBS1),0.0991
same,composite z-score,[7],-0.464
same,composite z-score,[8],-0.332
same,composite z-score,[9],-0.0637
same,composite z-score,[10],-0.469
same,composite z-score,[11],-0.167
same,composite z-score,[12],0.141
same,composite z-score,[13],-0.15
same,composite z-score,[14],0.0091
same,z-score,[15],0.0757
same,composite z-score,Lefty1,-0.431
same,composite z-score,[16],0.115
same,z-score,[17],-0.381 (inactive)
